Drawing on PubChem BioAssay (NCATS), this text covers Potency for 20 molecules.

Results filed as inconclusive are left out. Unmarked numbers belong to inactive results. Activity calls are given as the source filed them. Calls follow the shape of the dose curve; as a rule, active = well fitted cell-killing curve with a large enough effect; inconclusive = small, poorly fitted or top-dose-only effect, or effect the other way; inactive = flat fitted curve, though single readings scatter.

Holding throughout (assay): Primary qHTS to identify gynecologic anti-cancer compounds using libraries of approved drugs and bioactive compounds (AID 1345084); also: nearly all actives have a fitted effect of over 55% in size
For orientation: qHTS replaces the single test concentration by a dilution series.

In one assay the test system is C33A. Particulars: Gynecologic cancer cell panel viability, ATPlite luminescence, 48 h; series mostly up to 57.5 µM. In outline:
(§1)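 48 h compound exposure at 37 C, 5% CO2; five-point qHTS. ATPlite luminescence readout of cell ATP.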
For orientation: Cellular ATP, detected with luciferase, serves as a proxy for viable cell number.

For a further assay, the system named is CASKI. Particulars: Gynecologic cancer cell panel viability, ATPlite luminescence, 48 h; series mostly up to 57.5 µM. In outline:
as §1

For a further assay, the system named is Es-2. As to conditions: Gynecologic cancer cell panel viability, ATPlite luminescence, 48 h; series mostly up to 57.5 µM. A digest of the protocol: as §1
Another assay deals with HeLa. Particulars: Gynecologic cancer cell panel viability, ATPlite luminescence, 48 h; series mostly up to 57.5 µM. A digest of the protocol: as §1
The subject of a further assay is Hek293T. Particulars: Gynecologic cancer cell panel viability, ATPlite luminescence, 48 h, control line for the selectivity index; series mostly up to 57.5 µM. A digest of the protocol:
as §1

In a further assay the test system is JEG-3. As to conditions: Gynecologic cancer cell panel viability, ATPlite luminescence, 48 h; series mostly up to 57.5 µM. In outline:
as §1

A further assay relates to OV90. Particulars: Gynecologic cancer cell panel viability, ATPlite luminescence, 48 h; series mostly up to 57.5 µM. A digest of the protocol:
as §1

The subject of a further assay is PA-1. As to conditions: Gynecologic cancer cell panel viability, ATPlite luminescence, 48 h; series mostly up to 57.5 µM. In outline:
as §1

Another assay has as its system Tov-21-G. Particulars: Gynecologic cancer cell panel viability, ATPlite luminescence, 48 h; series mostly up to 57.5 µM. A digest of the protocol:
as §1

For another assay, the system named is Tov112D. Particulars: Gynecologic cancer cell panel viability, ATPlite luminescence, 48 h; series mostly up to 57.5 µM. In outline: as §1
Another assay has as its system SKOV3. As to conditions: Gynecologic cancer cell panel viability, ATPlite luminescence, 48 h; series mostly up to 57.5 µM. A digest of the protocol: as §1
Potency is read from the fitted curve at half-maximal effect.

On to `C=C(C)[C@@H]1CC[C@]2(C(=O)O)CC[C@]3(C(=O)O)[C@H](CCC4[C@@]5(C)CCC(=O)C(C)(C)C5CC[C@]43C)C12` (stereo not given in full), for which the Potency entry in the assay with C33A, in the assay with CASKI, in the assay on Es-2, with HeLa, in the assay on Hek293T and in the assay with JEG-3 was “inactive” each time. In addition, the Potency result in the assay on OV90, with PA-1, in the assay on Tov-21-G and with Tov112D was “inactive” throughout.
Consider `COC1CCN(C(=O)c2cc(Cc3n[nH]c(=O)c4ccccc34)ccc2F)CC1`, for which the Potency entry in the assay with C33A, in the assay on CASKI, in the assay with Es-2, with HeLa, with Hek293T and in the assay with JEG-3 was “inactive” each time. The Potency result in the assay with OV90, in the assay with PA-1, with SKOV3, in the assay on Tov-21-G and in the assay with Tov112D was “inactive” each time.
For `C=C(C)C1CC(O)C(C)C12CC(O)C1(C)OC1C2O` (stereo not given), the Potency is 11.2 µM (active) with C33A; 12.6 µM (active) with CASKI; 8.91 µM (active) with Es-2; 14.1 µM (active) in the assay with HeLa; 28.2 µM (active) in the assay with JEG-3; 7.08 µM (active) in the assay on OV90. Also, the Potency with PA-1 was 8.91 µM (active); in the assay on SKOV3 it was 7.94 µM (active).
`CC(C)(C[C@@](O)(Cc1cc2ccncc2[nH]1)C(F)(F)F)c1cc(F)ccc1O`: the Potency result in the assay with C33A, with CASKI, in the assay with Es-2, with HeLa, in the assay with JEG-3 and in the assay on OV90 was “inactive” each time. Besides, the Potency entry in the assay with PA-1, in the assay on Tov-21-G and with Tov112D was “inactive” each time.
For `CCC(C)/C=C(C)/C=C/C1=CC2=C(Cl)C(=O)C(C)(OC(C)=O)C(=O)C2(O)C(OC)O1` (stereo not given), the Potency result in the assay on C33A, with CASKI, in the assay with Es-2, with HeLa, in the assay on JEG-3 and in the assay with OV90 was “inactive” in each case. Besides, the Potency entry in the assay with PA-1, in the assay on SKOV3, with Tov-21-G and in the assay with Tov112D was “inactive” in each case.
As to `COC(CCc1ccc(O)cc1)CC(=O)CCc1ccc(O)cc1` (stereo not given), the Potency result with C33A, in the assay on CASKI, in the assay with Es-2, in the assay with HeLa, in the assay with Hek293T and in the assay with OV90 was “inactive” in each case. Also, the Potency entry in the assay on PA-1, with SKOV3, in the assay with Tov-21-G and in the assay on Tov112D was “inactive” in each case.
For the molecule `C[C@@H](N[C@H]1CCCC[C@@H]1NC(=O)c1ccc(Cl)cc1)c1cccc2ccccc12`, the Potency entry in the assay with C33A, with CASKI, in the assay on Es-2, in the assay on HeLa, in the assay with Hek293T and in the assay on OV90 was “inactive” throughout. In addition, the Potency entry in the assay on PA-1 and with Tov-21-G was “inactive” throughout. Besides, the Potency with SKOV3 is 31.6 µM (active).
Turning to `CC(NC(=O)Cc1cc(F)cc(F)c1)C(=O)NC1C(=O)N(C)c2ccccc2-c2ccccc21` (stereo not given), the Potency result in the assay on C33A, in the assay on CASKI, in the assay on Es-2, in the assay with HeLa, in the assay with Hek293T and with JEG-3 was “inactive” in each case. In addition, the Potency entry with OV90, with Tov-21-G and in the assay with Tov112D was “inactive” throughout.
In the case of `Nc1nc2c(c(N3CC[C@@H](N)C3)n1)CCCc1ccccc1-2`, the Potency entry with C33A, with CASKI, in the assay with Es-2, in the assay with HeLa, in the assay on JEG-3 and in the assay on PA-1 was “inactive” in each case. In addition, the Potency result with Tov-21-G and with Tov112D was “inactive” in each case. For the same molecule, the Potency with SKOV3 was 28.2 µM (active).
In the case of `NC(=O)c1cnc(N[C@@H]2CCCC[C@H]2N)nc1Nc1cccc(-n2nccn2)c1`, the Potency result with C33A, in the assay on CASKI, in the assay on Es-2, with HeLa, in the assay on Hek293T and with JEG-3 was “inactive” throughout. For the same molecule, the Potency result in the assay with Tov112D was “inactive”.
As to `Cn1sc(=O)n(Cc2ccccc2)c1=O`, the Potency result with C33A, in the assay on CASKI, with Es-2, with HeLa, with OV90 and with PA-1 was “inactive” each time. The Potency result in the assay with SKOV3 and in the assay with Tov112D was “inactive” in each case.
Consider `O=C(Nc1ccc(-c2ccc(Cl)c(Cl)c2)cc1)C1=C(O)c2ccccc2S(=O)(=O)N1`, for which the Potency entry in the assay on C33A, in the assay on CASKI, in the assay on Es-2, in the assay with HeLa, with JEG-3 and with OV90 was “inactive” throughout. Further, the Potency result in the assay on SKOV3, with Tov-21-G and in the assay on Tov112D was “inactive” throughout.
For the molecule `COc1cc2nc(N3CCN(C(=O)c4ccco4)C4CCCCC43)nc(N)c2cc1OC` (stereo not given), the Potency entry in the assay on C33A, in the assay on CASKI, in the assay with Es-2, in the assay on HeLa, in the assay on Hek293T and with JEG-3 was “inactive” in each case. The Potency entry with OV90 and in the assay on Tov112D was “inactive” each time.
Consider `COc1ccc(NC(=O)c2ccc(-c3ccc(-c4nnc(C)o4)cc3C)cc2)cc1N1CCN(C)CC1`, for which the Potency result in the assay with C33A, in the assay with CASKI, in the assay on Es-2, in the assay on HeLa, in the assay with Hek293T and with JEG-3 was “inactive” throughout. Besides, the Potency entry with OV90, in the assay on SKOV3, in the assay with Tov-21-G and in the assay with Tov112D was “inactive” each time.
Take `CCC(CC)C(=O)OC12C(OC(=O)C(C)C)C(C)C3(O)C(C=C(CO)CC4(O)C(=O)C(C)=CC43)C1C2(C)C` (stereo not given): the Potency entry in the assay with C33A, in the assay with CASKI, in the assay on HeLa, in the assay with Hek293T, in the assay on JEG-3 and with PA-1 was “inactive” throughout. For the same molecule, the Potency result in the assay with SKOV3, with Tov-21-G and with Tov112D was “inactive” each time. Further, in the assay on Es-2, the Potency was 0.0708 µM (active).
On to `COc1cc(OC)c2c(=O)[nH]c(-c3cc(C)c(OCCO)c(C)c3)nc2c1`, for which the Potency entry with C33A, with CASKI, in the assay with Es-2, in the assay with HeLa, in the assay on Hek293T and in the assay with JEG-3 was “inactive” in each case. The Potency result in the assay on OV90, with Tov-21-G and with Tov112D was “inactive” in each case.
As to `CCCCCCCCC(=O)N[C@H](CN1CCCC1)[C@H](O)c1ccc2c(c1)OCCO2`, the Potency result in the assay on C33A, with CASKI, with Es-2, with HeLa, with JEG-3 and in the assay on PA-1 was “inactive” each time. Moreover, the Potency result in the assay with Tov-21-G and in the assay with Tov112D was “inactive” throughout.
For the molecule `C=C1C(=O)O[C@@H]2C[C@@]3(C)CCCC(=C)[C@]3(O)C[C@H]12`, the Potency result in the assay on C33A, with CASKI, in the assay on Es-2, in the assay on HeLa, in the assay with JEG-3 and in the assay with OV90 was “inactive” in each case. In addition, the Potency entry in the assay on SKOV3 and in the assay on Tov112D was “inactive” each time.
As to `Cc1ccc(NC(=O)N2CCN(c3nc(N)nc4sc(-c5cccnc5)nc34)CC2)cc1`, the Potency entry in the assay with C33A, in the assay on CASKI, with Es-2, in the assay with HeLa, in the assay with Hek293T and in the assay with JEG-3 was “inactive” throughout. The Potency result in the assay with OV90, with Tov-21-G and in the assay on Tov112D was “inactive” in each case.
For `N#Cc1cc(-c2ccnc(Nc3ccc(N4CCOCC4)cc3)n2)ccc1OC1CCOCC1`, the Potency entry with C33A, in the assay on CASKI, in the assay with Es-2, in the assay with HeLa, in the assay with Hek293T and in the assay with JEG-3 was “inactive” each time. The Potency result with OV90, in the assay on Tov-21-G and with Tov112D was “inactive” in each case.
